{"source": "PubChem BioAssay", "key": {"[1]": {"assay": "potentiators of IFN-gamma STAT1 reporter activity – cell-based, HTS, luciferase reporter, confirmation (AID 1262;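 active = activation above a set limit carried over from the earlier primary STAT1 screen, cut at about 140% in these data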;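 note: simple ratio to median IFN-gamma plus DMSO wells so 0% means no light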)", "conditions": "NIH 3T3 STAT1-luciferase reporter, IFN-gamma potentiation, luminescence; at 5.7 µM; stronger effect = higher value; 100% = IFN-gamma EC80 alone, no compound"}, "[2]": {"assay": "enhancement of NF-kB transcriptional signalling – cell-based, HEK293T, luciferase luminescence, TNF-alpha, counter-screen for STAT1 activator project (AID 1306;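 active = activation above the mean of solvent-only control wells plus 3 SD, set per campaign, cut at about 130% in these data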;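 note: TNF-alpha given at a submaximal dose yielding about 80% of full reporter signal; values are well signal over median control so 100% means no change and 0% no light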)", "conditions": "HEK293T NF-kB luciferase reporter, TNF-alpha stimulated, at 5.7 µM, stronger effect = higher value, 100% = TNF-alpha with vehicle only"}, "[3]": {"target": "Signal transducer and activator of transcription 3 (Homo sapiens) (UniProt P40763)", "assay": "enhancers of IL-6 STAT3 transcription – U3A cells, luciferase, luminescence, counter-screen for STAT1 activator project, confirmation (AID 1316);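 note: higher means more STAT3 reporter activation so hits are non-selective activators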", "conditions": "U3A cells STAT3-luciferase reporter, IL-6, luminescence; at 5.7 µM; stronger effect = higher value; 100 = IL-6 alone, no compound effect; cells lack STAT1"}, "[4]": {"target": "Oxysterols receptor LXR-beta (Homo sapiens) (UniProt P55055)", "sequence (P55055 whole entry, looked up, the tested form may be a part)": "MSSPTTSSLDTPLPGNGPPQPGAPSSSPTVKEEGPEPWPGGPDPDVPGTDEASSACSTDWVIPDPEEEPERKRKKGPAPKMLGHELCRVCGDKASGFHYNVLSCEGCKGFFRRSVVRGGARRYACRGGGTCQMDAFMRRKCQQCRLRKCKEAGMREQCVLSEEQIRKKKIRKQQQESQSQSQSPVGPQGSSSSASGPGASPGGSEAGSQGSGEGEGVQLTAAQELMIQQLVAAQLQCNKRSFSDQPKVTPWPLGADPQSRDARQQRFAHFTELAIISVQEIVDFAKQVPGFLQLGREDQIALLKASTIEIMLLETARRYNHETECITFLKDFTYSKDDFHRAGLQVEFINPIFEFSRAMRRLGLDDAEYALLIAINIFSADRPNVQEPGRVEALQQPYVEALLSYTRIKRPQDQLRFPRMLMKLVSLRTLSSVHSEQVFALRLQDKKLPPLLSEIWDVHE", "assay": "nonspecific reporter activation via LXR – cell-based, luminescence, HEK293, H. contortus campaign, counter-screen for hcDAF-12 agonist project, confirmation (AID 743027;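 active = mean percent activation of the reporter above a cutoff set as the average over tested compounds plus their standard deviation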)", "conditions": "HEK293 Gal4-LXR tk-luc reporter, 24 h, at 6.8 µM, stronger effect = higher value, normalized: DMSO 0%, positive control 100%"}, "[5]": {"tested_on": "Nuclear hormone receptor DAF-12 (Haemonchus contortus)", "assay": "hcDAF-12 luciferase reporter activation, retest – cell-based, luminescence, HEK293, lit1-tk-luc, triplicate, confirmation (AID 743032;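 active = mean activation across triplicate tests above the threshold derived from the earlier primary screen, cut at about 5.5% in these data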)", "conditions": "HEK293 hcDAF-12 lit1-tk-luc reporter, at 6.8 µM, stronger effect = higher value, % of Δ7-dafachronic acid response"}, "[6]": {"tested_on": "DAF-12 nuclear receptor (Heterodera glycines), GAL4-LBD fusion", "assay": "hgDAF-12 GAL4 fusion reporter activation, retest – cell-based, luminescence, HEK293, GAL4-LBD fusion, confirmation (AID 743050;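 active = mean activation over triplicate wells above the hit cutoff derived from the earlier primary screen, cut at about 11% in these data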;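 note: 0% = DMSO low control and 100% = 2 mM sodium butyrate high control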)", "conditions": "HEK293 GAL4-hgDAF12 luciferase reporter, agonist mode; at 6.8 µM; stronger effect = higher value; percent of butyrate response"}, "[7]": {"target": "Oxysterols receptor LXR-beta (Homo sapiens) (UniProt P55055)", "assay": "nonspecific reporter activation via LXR – cell-based, luminescence, HEK293, H. glycines campaign, counter-screen for hgDAF-12 agonist project, confirmation (AID 743051;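 active = mean activation of the triplicate above a set limit carried over from the primary screen, none filed active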)", "conditions": "HEK293 Gal4-LXR luciferase reporter, 24 h; at 6.8 µM; stronger effect = higher value"}, "[8]": {"assay": "suppression of KLF5 promoter-driven luciferase – DLD-1 cells, luminescence, confirmation (AID 1834;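 active = inhibition above a set limit taken from the earlier primary screen, cut at about 63% in these data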;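 note: 0% = DMSO wells and 100% = LY294002 at 200 µM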)", "conditions": "DLD-1 KLF5 promoter firefly luciferase reporter, at 4 µM, stronger effect = higher value"}, "[9]": {"assay": "IEC-6 intestinal cell killing – luminescence, triplicate, cytotoxicity control for KLF5 inhibitor project (AID 1905; in the data active = inhibition above about 23%;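 note: cells exposed to compounds for 48 hours before viability read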)", "conditions": "IEC-6 rat intestinal cells, viability luminescence; at 4 µM; stronger effect = higher value"}, "[10]": {"assay": "blockers of IL-6 STAT3 signaling – U3A cells, luciferase, luminescence, confirmation (AID 1265;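 active = inhibition above the hit cutoff computed for the primary STAT3 screen, cut at about 44% in these data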)", "conditions": "IL-6 STAT3 luciferase reporter, at 5.7 µM, stronger effect = higher value, cell line lacks STAT1"}, "[11]": {"assay": "inhibition of TNF-alpha-driven NF-kB transcription – cell-based, HEK293T, luciferase, TNF-alpha stimulus, counter-screen for STAT3 inhibitor project, confirmation (AID 1308;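 active = inhibition above the mean of solvent-only control wells plus 3 SD, cutoff set per campaign, cut at about 13% in these data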;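 note: 0% = TNF-alpha with DMSO and 100% = TNF-alpha with MG high control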)", "conditions": "HEK293T NF-kB luciferase reporter, TNF-alpha induced; at 5.7 µM; stronger effect = higher value"}, "[12]": {"assay": "inhibition of STAT1-driven transcription – cell-based, NIH 3T3, luciferase luminescence, IFN-gamma, counter-screen for STAT3 inhibitor project, confirmation (AID 1317;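 active = inhibition above the mean plus 3 SD of solvent-only control wells, limit set per screening run, cut at about 16% in these data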)", "conditions": "NIH 3T3 STAT1-luciferase reporter, IFN-gamma induced, at 5.7 µM, stronger effect = higher value"}}, "note": "Some of the results follow. Unmarked numbers belong to inactive results. The source made the active and inactive calls.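 Rule for the calls, unless noted: active = activation above the solvent-only control well mean plus 3 SD, set per plate batch (cut at about 110% in these data); inactive = the rest.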"}
{"compound": "CC(=O)Nc1cccc(-c2csc(Nc3cccc(C)n3)n2)c1", "values": [{"measurement": "activation (% of control)", "setting": "[1]", "result": "241% (active)"}, {"measurement": "activation (% of control)", "setting": "[2]", "result": "144% (active)"}, {"measurement": "activation (% of control)", "setting": "[3]", "result": 106, "unit": "%"}, {"measurement": "activation", "setting": "[4]", "result": 1.08, "unit": "%"}, {"measurement": "activation", "setting": "[5]", "result": 3.26, "unit": "%"}, {"measurement": "activation", "setting": "[6]", "result": "19% (active)"}, {"measurement": "activation", "setting": "[7]", "result": 1.17, "unit": "%"}]}
{"compound": "Cn1nnc2cc(C(=O)NCCC3=CCCCC3)ccc21", "values": [{"measurement": "activation (% of control)", "setting": "[1]", "result": "171% (active)"}, {"measurement": "activation (% of control)", "setting": "[2]", "result": 117, "unit": "%"}, {"measurement": "activation (% of control)", "setting": "[3]", "result": "119% (active)"}]}
{"compound": "CCOc1ccc2nc(C(=O)N3CCCC(C)C3)sc2c1", "note": "(stereo not drawn)", "values": [{"measurement": "activation (% of control)", "setting": "[1]", "result": "217% (active)"}, {"measurement": "activation (% of control)", "setting": "[2]", "result": 133, "unit": "%"}, {"measurement": "activation (% of control)", "setting": "[3]", "result": 97.8, "unit": "%"}, {"measurement": "activation", "setting": "[4]", "result": 1.14, "unit": "%"}, {"measurement": "activation", "setting": "[5]", "result": 4.22, "unit": "%"}]}
{"compound": "COc1ccc(CS(=O)/C(Cl)=C(/Cl)C(=O)Nc2ccc(OC)nc2)cc1", "note": "(stereo not drawn)", "values": [{"measurement": "activation (% of control)", "setting": "[1]", "result": "335% (active)"}, {"measurement": "activation (% of control)", "setting": "[2]", "result": 67.4, "unit": "%"}, {"measurement": "activation (% of control)", "setting": "[3]", "result": 105, "unit": "%"}, {"measurement": "inhibition", "setting": "[8]", "result": "97% (active)"}, {"measurement": "inhibition", "setting": "[9]", "result": "63.7% (active)"}]}
{"compound": "O=C(Nc1ccc2c(c1)CCC2)c1ccc(Br)s1", "values": [{"measurement": "activation (% of control)", "setting": "[1]", "result": "236% (active)"}, {"measurement": "activation (% of control)", "setting": "[2]", "result": "137% (active)"}, {"measurement": "activation (% of control)", "setting": "[3]", "result": "114% (active)"}, {"measurement": "activation", "setting": "[4]", "result": 2.03, "unit": "%"}, {"measurement": "activation", "setting": "[5]", "result": "7.91% (active)"}, {"measurement": "activation", "setting": "[6]", "result": "24.6% (active)"}, {"measurement": "activation", "setting": "[7]", "result": 1.14, "unit": "%"}]}
{"compound": "COc1ccc(-n2nnnc2-c2nc3ccccc3s2)cc1", "values": [{"measurement": "activation (% of control)", "setting": "[1]", "result": "214% (active)"}, {"measurement": "activation (% of control)", "setting": "[2]", "result": 117, "unit": "%"}, {"measurement": "activation (% of control)", "setting": "[3]", "result": "111% (active)"}, {"measurement": "activation", "setting": "[4]", "result": 1.88, "unit": "%"}, {"measurement": "activation", "setting": "[5]", "result": "12.8% (active)"}]}
{"compound": "Cc1cc(C)c2nc(NC(=O)C3CCCO3)sc2c1", "note": "(stereo not drawn)", "values": [{"measurement": "activation (% of control)", "setting": "[1]", "result": "209% (active)"}, {"measurement": "activation (% of control)", "setting": "[2]", "result": "138% (active)"}, {"measurement": "activation (% of control)", "setting": "[3]", "result": "195% (active)"}, {"measurement": "activation", "setting": "[4]", "result": 1.55, "unit": "%"}, {"measurement": "activation", "setting": "[5]", "result": "6.1% (active)"}]}
{"compound": "CC(=O)Nc1cccc(-c2cnc3ccccc3n2)c1", "values": [{"measurement": "activation (% of control)", "setting": "[1]", "result": "165% (active)"}, {"measurement": "activation (% of control)", "setting": "[2]", "result": 126, "unit": "%"}, {"measurement": "activation (% of control)", "setting": "[3]", "result": 101, "unit": "%"}]}
{"compound": "CN(c1ccc(C(=O)NCCC2=CCCCC2)cc1)S(C)(=O)=O", "values": [{"measurement": "activation (% of control)", "setting": "[1]", "result": "177% (active)"}, {"measurement": "activation (% of control)", "setting": "[2]", "result": 124, "unit": "%"}, {"measurement": "activation (% of control)", "setting": "[3]", "result": "121% (active)"}]}
{"compound": "COc1ccc(/C=N/Nc2nc3ccccc3o2)cc1OC", "values": [{"measurement": "activation (% of control)", "setting": "[1]", "result": "208% (active)"}, {"measurement": "activation (% of control)", "setting": "[2]", "result": 133, "unit": "%"}, {"measurement": "activation (% of control)", "setting": "[3]", "result": 108, "unit": "%"}]}
{"compound": "NC(=O)Cc1ccc2sc(-c3ccccc3)nc2c1", "values": [{"measurement": "activation (% of control)", "setting": "[1]", "result": "203% (active)"}, {"measurement": "activation (% of control)", "setting": "[2]", "result": 126, "unit": "%"}, {"measurement": "activation (% of control)", "setting": "[3]", "result": 108, "unit": "%"}, {"measurement": "activation", "setting": "[6]", "result": "17.4% (active)"}, {"measurement": "activation", "setting": "[7]", "result": 0.66, "unit": "%"}]}
{"compound": "c1cnc(Nc2nc(-c3ccc4ccccc4c3)cs2)nc1", "values": [{"measurement": "activation (% of control)", "setting": "[1]", "result": "208% (active)"}, {"measurement": "activation (% of control)", "setting": "[2]", "result": "139% (active)"}, {"measurement": "activation (% of control)", "setting": "[3]", "result": 105, "unit": "%"}]}
{"compound": "Cc1ccc2nc(-c3ccc(NC(=O)c4cccnc4)cc3)oc2c1", "values": [{"measurement": "inhibition", "setting": "[10]", "result": 31.7, "unit": "%"}, {"measurement": "inhibition", "setting": "[11]", "result": -25.2, "unit": "%"}, {"measurement": "inhibition", "setting": "[12]", "result": -38.3, "unit": "%"}]}
{"compound": "Cc1ccc2nc(-c3ccc(NC(=O)CN(C)S(=O)(=O)c4ccccc4)cc3)sc2c1", "values": [{"measurement": "inhibition", "setting": "[10]", "result": 20.1, "unit": "%"}, {"measurement": "inhibition", "setting": "[11]", "result": -18.5, "unit": "%"}, {"measurement": "inhibition", "setting": "[12]", "result": -90.5, "unit": "%"}]}
{"compound": "O=C(Nc1ccc(NC(=O)c2cccs2)cn1)c1ccco1", "values": [{"measurement": "inhibition", "setting": "[10]", "result": 20.3, "unit": "%"}, {"measurement": "inhibition", "setting": "[11]", "result": -29.5, "unit": "%"}, {"measurement": "inhibition", "setting": "[12]", "result": -92.3, "unit": "%"}]}
